Among the data in PubChem BioAssay (NCI) are growth values, retold here.

Common to all, as to test: NCI-60 one-dose screen, 48 h (100 = growth as untreated, 0 = no growth, -100 = all killed)
Conditions in all cases: 10 µM unless noted

The subject of experiment [1] is RPMI-8226 leukemia.
Experiment [2] relates to OVCAR-8 ovarian.
The subject of experiment [3] is OVCAR-4 ovarian.
The test system of experiment [4] is SK-OV-3 ovarian.
Experiment [5] concerns IGROV1 ovarian.
In experiment [6] the test system is OVCAR-3 ovarian.
Experiment [7] has as its system HS 578T breast.
Experiment [8] has as its system NCI/ADR-RES ovarian.
Experiment [9] has as its system T-47D breast.
The test system of experiment [10] is OVCAR-5 ovarian.

This is part of a sample that, as a whole, favours compounds with a hit. Of some 83,000 tested, about 20% had one in any assay.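 48-hour exposure, single concentration, 96-well plates; percent growth endpoint where 0 means no net growth. Active: below 10.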 Values without a mark were called inactive. Activity calls are given as the source filed them.

Regarding `O=C(N/N=C/c1ccccc1O)C(=O)Nc1ccc(F)cc1`, the growth in experiment [1] is 52.2%; in [2], 38.7%; in experiment [3], 27.2%; in experiment [4] it was 59.1%; in [5] it was 53%; in experiment [6], 27.7%. Moreover, the growth in experiment [7] is 74.6%; in [8] it was 18.1%; in [9], 52.6%.
As to `O=S1(=O)CCN(Cc2ccccc2)CC1`, the growth in experiment [1] was 102%; in experiment [2], 111%; in experiment [3], 107%; in [4], 101%; in experiment [5], 119%; in experiment [6] it was 105%. Besides, the figures for the growth in experiment [7], in [8] and in [9] were 109%, 106% and 93.3%, respectively.
For the molecule `COc1ccc(CCN2C(=O)CCSC2=S)cc1`, the growth in experiment [1] was 8.09% (active); in experiment [2], 63.7%; in experiment [3], 74.8%; in experiment [4] it was 102%; in experiment [5], 41.7%; in experiment [6] it was 9.45% (active). Further, the growth in [7] was 87.7%; in experiment [8] it was 71.7%; in [9] it was 62%.
For `CC(C)[C@H](NC(=O)Cn1cc(C(=O)O)nn1)C(=O)O`, the growth was 105% in experiment [1]; 98.1% in [2]; 104% in [3]; 106% in experiment [4]; 111% in experiment [5]; 108% in experiment [6]. The growth in experiment [7] is 112%; in [8], 106%; in [9], 106%.
Regarding `Cc1ccc(Nc2nc(N)c3ccccc3n2)cc1Cl`, the growth in experiment [1] was 24%; in [2], 57.8%; in experiment [3], 55.7%; in experiment [4] it was 80.4%; in experiment [5], 57.3%; in experiment [6] it was 63.5%. Further, the growth in experiment [7] was 101%; in [8], 45.5%; in experiment [9], 58.1%.
For `CNCCNc1nc2ccccc2c2c(=O)c3cc(F)ccc3sc12`, the growth is -3.62% (active) in experiment [1]; 17.3% in experiment [2]; 86.4% in experiment [10]; 40.4% in experiment [6]; 56.9% in experiment [7]; 62.4% in experiment [8]. Also, the growth in experiment [9] is -13.4% (active).
As for `O=C1/C(=C/c2ccc(O)cc2)COc2ccc(O)cc21`, the growth in experiment [1] was 8.89% (active); in experiment [2], 108%; in [10], 104%; in experiment [5], 97.3%; in experiment [6] it was 108%; in experiment [7] it was 98.5%. In addition, the growth is 98.7% in [8] and 103% in experiment [9].
`O=C(NC(=S)Nc1cccc(NC(=S)NC(=O)c2ccccc2)c1)c1ccccc1`: the growth is 80.9% in [1]; 31.6% in experiment [2]; 16.4% in experiment [3]; 44.1% in experiment [4]; 69.1% in experiment [5]; 65.1% in [6]. For the same molecule, the growth in experiment [7] was 18.7%; in experiment [8] it was 60.1%; in experiment [9], 54.6%.
For the molecule `O=c1oc2ccc(Br)cc2c(=O)n1-c1ccc(I)cc1F`, the growth is -28.3% (active) in experiment [1]; 10.4% in experiment [2]; 15.2% in experiment [3]; 6.53% (active) in experiment [4]; 15.8% in [5]; 5.31% (active) in experiment [6]. Further, the figures for the growth in [7], in experiment [8] and in experiment [9] were 0.536% (active), 9.96% (active) and -1.18% (active), respectively.
In the case of `Cc1ccc(Cc2cnc(NC(=O)CN3C(=O)/C(=C\c4ccccc4)SC3=S)s2)cc1`, the growth in experiment [1] is 105%; in [2] it was 102%; in [3] it was 99%; in experiment [4], 104%; in [5], 105%; in experiment [6], 112%. Also, the growth was 102% in experiment [7], 107% in experiment [8] and 98.8% in experiment [9].
On to `Nc1ccccc1-c1ccc(-c2ccc(Cl)cc2)c2c1[nH]c1ccccc12`, for which the growth is 42.1% in experiment [1]; 77% in experiment [2]; 92.5% in experiment [3]; 106% in [4]; 62.3% in [5]; 79% in experiment [6]. Also, the figures for the growth in experiment [7], in experiment [8] and in [9] were 82.4%, 77.2% and 60.4%, respectively.
For `O=c1oc2ccc(Br)cc2c(=O)n1-c1ccc(Cl)cc1F`, the growth is -25.5% (active) in experiment [1]; 9.88% (active) in [2]; 23.5% in experiment [10]; 1.82% (active) in [4]; 7.85% (active) in experiment [6]; -5.24% (active) in [7]. For the same molecule, the growth is 8.34% (active) in [8] and -1.08% (active) in [9].
`CSc1nc2c(c(=O)[nH]1)N=C1c3ccccc3C(=O)C1C(c1ccccc1)N2` (stereo unspecified): the growth in [1] was 36.2%; in experiment [2], 61.3%; in [3], 72.6%; in [4], 64.3%; in experiment [5] it was 17.4%; in experiment [6] it was -12% (active). Also, the results for the growth in experiment [7], in experiment [8] and in experiment [9] were 48.2%, 38.3% and 43.9%, respectively.
Turning to `CCCCCCCCCCCCCCn1cc(C2=C(c3coc4ccc(OC)cc34)C(=O)NC2=O)c2ccccc21`, the growth was 122% in [1]; 91.8% in experiment [2]; 93.8% in [10]; 81.6% in [5]; 102% in [6]; 98.5% in [7]. In addition, the growth in experiment [8] was 98.9%; in [9], 96.2%.
On to `Nc1nc2c(ncn2[C@@H]2O[C@H](CS)[C@@H](O)[C@H]2O)c(=O)[nH]1`, for which the growth in [1] was 94.9%; in [2], 99.2%; in [10], 93.3%; in experiment [5], 103%; in experiment [6], 104%; in [7] it was 99.6%. In addition, the growth is 104% in [8] and 107% in experiment [9].
For the molecule `C1CCN(c2nc(N3CCCCC3)nc(N3CCOCC3)n2)CC1`, the growth was 100% in experiment [1]; 96.4% in [2]; 96% in [3]; 99.6% in [4]; 104% in experiment [5]; 118% in experiment [6]. Moreover, the growth in [7] is 112%; in experiment [8], 103%; in experiment [9], 86.2%.
On to `COc1cc2c(cc1OC)C(=O)C(CC1CCN(C(=O)Nc3ccc(C)cc3)CC1)C2` (stereo unspecified), for which the growth in experiment [1] is 111%; in experiment [2] it was 106%; in experiment [3] it was 89.8%; in experiment [4], 98.5%; in [5], 96.1%; in [6], 100%. In addition, the growth in [7] is 82.1%; in experiment [8], 99.6%; in experiment [9] it was 89.1%.
Consider `COCCN(C(=O)Cc1cccs1)C(C(=O)NCc1ccc(OC)cc1)c1ccc(C(C)C)cc1` (stereo unspecified), for which the growth in [1] was 93.2%; in experiment [2], 80.9%; in experiment [10] it was 106%; in experiment [4], 87.5%; in [6] it was 51.5%; in [7], 76.2%. Moreover, the growth in experiment [8] is 73.8%; in [9], 87%.
Take `C=C[C@@H]1CCC/C=C/[C@@H]2C[C@H](O)C[C@H]2[C@H](O)/C=C/C(=O)O1`: the growth in experiment [1] is 23.6%; in experiment [2], 21.4%; in [3], 23.8%; in experiment [4], 20.5%; in experiment [5], 11.8%; in experiment [6], -30.8% (active). For the same molecule, the figures for the growth in experiment [7], in [8] and in experiment [9] were 31.3%, 1.8% (active) and -40.9% (active), respectively.
Regarding `Cc1ccc(Cn2c(N3CCC(C(=O)NCc4cccs4)CC3)nc3ccccc32)cc1`, the growth in experiment [1] is 73.7%; in experiment [2] it was 94.3%; in experiment [10], 107%; in [4], 97.4%; in experiment [6] it was 76.6%; in experiment [7], 79.9%. For the same molecule, the growth in experiment [8] was 86.2%; in [9], 114%.
On to `CCOC(=O)C1(Cc2ccccc2)CCN(Cc2cccc(OC)c2O)CC1`, for which the growth in experiment [1] is 9.49% (active); in experiment [2], 3.17% (active); in experiment [3] it was 17.2%; in [4], 17.5%; in [6], 22.8%; in [7], 28.6%. Further, the growth in [8] is 6.98% (active); in experiment [9], 17.2%.
As for `Clc1ccc(Oc2ccc(Nc3ncnc4onc(-c5ccccc5)c34)cc2)c(Cl)c1`, the growth in experiment [1] is 90.8%; in experiment [10], 101%; in experiment [3], 81.5%; in experiment [5] it was 94.5%; in experiment [6], 109%; in experiment [7], 99.5%. The growth in experiment [8] was 96.8%; in [9] it was 83.5%.
Regarding `O=C1/C=C/[C@@H](O)[C@@H]2C[C@@H](O)C[C@H]2/C=C/CCCCO1`, the growth in experiment [1] is -39.2% (active); in experiment [2], 12.5%; in experiment [4], 13%; in [6], -31.3% (active); in [7], 23.3%; in [8] it was 9.26% (active). For the same molecule, the growth in experiment [9] is -11.1% (active).
Take `O=C1NC(=O)C(=Cc2cn(Cc3cn(Cc4ccc(Cl)cc4Cl)nn3)c3ccccc23)C(=O)N1`: the growth was 83% in experiment [1]; 50.8% in experiment [10]; 82.4% in [3]; 69% in [4]; 85.7% in experiment [5]; 92.4% in experiment [6]. In addition, the growth in experiment [7] is 87.5%; in experiment [8], 96.9%; in [9], 64.7%.
Regarding `Cc1ccc2sc3c(NCCCNCCO)nc4ccccc4c3c(=O)c2c1`, the growth in experiment [1] is -16.5% (active); in experiment [10], 90.7%; in experiment [3], 60.4%; in [5], 48.8%; in experiment [6], 26.6%; in [7], 44.2%. The growth was 72.6% in experiment [8] and -39.5% (active) in experiment [9].
Consider `CC1=C(C(=O)OCC2CCN(C(=O)OC(C)(C)C)CC2)[C@@H](c2cccc(C#N)c2)C2=C(CC(C)(C)CC2=O)N1`, for which the growth is 32.3% in experiment [1]; 70.2% in [10]; 67.3% in [3]; 66.5% in experiment [4]; 45.4% in [5]; 52.4% in experiment [6]. Also, the growth was 64.5% in experiment [7], 44.7% in [8] and 56.1% in experiment [9].
Regarding `CCC1=C[C@]2(C3CC(=O)N(c4ccccc4)C3=O)CC(C(C)(C)C)C[C@@H]2[C@@H]2C(=O)N(c3ccccc3)C(=O)[C@H]12` (stereo partly specified), the growth in [1] is 59.7%; in experiment [10], 88.7%; in [3], 89.4%; in [4], 88.6%; in experiment [5], 90.8%; in experiment [6], 86%. The growth in experiment [7] was 83%; in [8], 91.3%; in experiment [9], 70.5%.
`CCOC(=O)c1ccc(N=Cc2sc(=O)[nH]c2O)cc1`: the growth in experiment [1] was 101%; in experiment [10], 102%; in experiment [3], 100%; in experiment [4] it was 91.6%; in experiment [5] it was 87.1%; in experiment [6], 103%. Besides, the growth was 88.1% in experiment [7], 96.8% in experiment [8] and 92.3% in experiment [9].
Turning to `COc1cc(NC(=O)CCSc2nc3ccccc3c(=O)n2Cc2ccccc2)cc(OC)c1OC`, the growth in [1] is 56.9%; in [2], 79.3%; in experiment [4], 99.3%; in experiment [5], 99.4%; in experiment [6], 88.1%; in experiment [7], 77.3%. Further, the growth is 82.1% in experiment [8] and 78.1% in experiment [9].
With `Nc1nc(Nc2cccc(F)c2)nc2ccccc12`, the growth in [1] is 0.232% (active); in [10], 54.1%; in experiment [3] it was 40.4%; in [4], 72.7%; in experiment [5], 28%; in experiment [6], 50.6%. The growth is 63.9% in experiment [7], 38.1% in experiment [8] and 41.5% in [9].
